Compounds with a hit are over-represented: about 27% of the library has one in this group of screens.
CYP2C9 inh = blocks human cytochrome P450 2C9; AID 777; inhibition, % at 5 µM; CYP2C9 Supersomes, luciferin-H conversion, luminescence; P11712; 96,000 compounds, 20% hits;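 active means blocking of liver enzyme CYP2C9 beyond about 50% at 5 µM, limit read from the data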
sEH act = increases human soluble epoxide hydrolase activity; purified human sEH enzymatic activity, activator screen; activation, % at 2 µM; 91,000 compounds, 0.04% hits; AID 717; in the data active means activation above about 37%
Target sequence (P34913 whole entry, looked up): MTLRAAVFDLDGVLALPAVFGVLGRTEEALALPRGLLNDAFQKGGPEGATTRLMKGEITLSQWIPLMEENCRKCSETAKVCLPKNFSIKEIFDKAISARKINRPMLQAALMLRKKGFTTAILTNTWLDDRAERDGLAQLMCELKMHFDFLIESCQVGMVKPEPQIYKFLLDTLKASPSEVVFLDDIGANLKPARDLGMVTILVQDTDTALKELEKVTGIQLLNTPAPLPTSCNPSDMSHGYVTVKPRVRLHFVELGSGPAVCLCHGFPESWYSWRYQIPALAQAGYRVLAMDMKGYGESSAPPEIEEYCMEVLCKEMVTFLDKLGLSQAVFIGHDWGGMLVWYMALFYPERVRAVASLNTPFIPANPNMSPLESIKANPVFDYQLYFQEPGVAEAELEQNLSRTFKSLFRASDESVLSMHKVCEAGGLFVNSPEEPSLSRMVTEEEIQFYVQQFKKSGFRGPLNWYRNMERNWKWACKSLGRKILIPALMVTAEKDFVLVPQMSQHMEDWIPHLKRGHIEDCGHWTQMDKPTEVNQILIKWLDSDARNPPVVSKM
CYP2C19 inh = human CYP2C19 inhibition. CYP2C19 Supersomes, luciferin-H EGE luminescence, 30 min. P33261. 96,000 compounds, 21% hits. inhibition, % at 5 µM;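 active means CYP2C19 inhibition above a set limit at 5 µM in the primary screen, cut at about 50% in these data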;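 further: plate controls were negative control wells for no effect and 2.5 mM tranylcypromine positive control for full effect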
sEH inhibitor = soluble epoxide hydrolase (human) inhibition; recombinant human sEH enzymatic activity assay; 91,000 compounds, 0.34% hits; P34913; inhibition, % at 2 µM; AID 707; in the data active means inhibition above about 80%
CYP2C9 act = increases human cytochrome P450 2C9 activity; recombinant CYP2C9, luciferin-H conversion, luminescence; stronger effect = higher value; factor 1 = untreated enzyme, 0 = blocked; 96,000 compounds, 1.4% hits; activation factor at 5 µM;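 active means activation factor of 2 or more for CYP2C9 at a 5 µM dose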;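 further: 0 = sulfaphenazole-blocked wells and 1 = vehicle-only wells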
CYP2C19 activ = activators of human cytochrome P450 2C19; recombinant CYP2C19, luciferin-H EGE luminescence; stronger effect = higher value; 0 = fully inhibited enzyme, 1 = untreated enzyme; 96,000 tested, under 10 active; P33261; AID 1025; activation factor at 5 µM;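 active means activation factor of at least 2 at 5 µM in the primary screen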;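 further: 0 = wells with 2.5 mM tranylcypromine and 1 = vehicle-only wells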
The depositor's hits bear a star; · = no result given.

SMILES | CYP2C9 inh | sEH act | CYP2C19 inh | sEH inhibitor | CYP2C9 act | CYP2C19 activ
Cc1ccc(CNC(=O)c2ccc(C#CC(C)(C)O)s2)cc1 | 22 | -48 | 5 | 48 | 0.8 | 1
CCOC(=O)CCCNC(=O)COC(=O)c1cccc(C)c1O | 47 | · | 67* | · | 0.5 | 0.3
CC1CN(C(=O)CSc2nc(-c3ccc(F)cc3)cs2)CC(C)O1 (configuration not stated) | 10 | -1 | 79* | 3 | 0.9 | 0.2
CC(C)CCN1CC(C(=O)N2CCN(c3ccc(F)cc3)CC2)CC1=O (configuration not stated) | -1 | -3 | -3 | 0 | 1 | 1
COc1cccc(-c2nc(CS(=O)CC(=O)NCc3ccccc3Cl)c(C)o2)c1 (configuration not stated) | 64* | -65 | 30 | 65 | 0.4 | 0.7
Cc1[nH]c2ccccc2c1C(=O)CSc1nc2ccccc2c(=O)n1CCCN1CCOCC1 | 85* | 15 | 73* | -16 | 0.1 | 0.3
Cc1cccc2cc(CN(Cc3ccccc3)C(=O)N3CCOCC3)c3nnnn3c12 | · | 2 | · | 0 | · | ·
CCN1CCN(C(c2ccccn2)c2c(NC(=O)c3ccccc3)sc(C)c2C)CC1 (configuration not stated) | 8 | 0 | -2 | 0 | 0.9 | 1
Cn1c(-c2ccc(F)cc2)cnc1NCc1ccc(C#N)cc1 | 57* | -18 | 64* | 19 | 0.4 | 0.4
O=C(Nc1nc(-c2ccccc2)cs1)c1cccnc1 | 37 | -4 | 67* | 4 | 0.6 | 0.3
Cc1ccccc1Cn1cccc1/C=C1/C(=N)N2C=CSC2=NC1=O | 85* | -2 | 46 | 2 | 0.1 | 0.5
CN(C)/C=N/c1nc2ccc3c(c2s1)CCCC3 | 8 | -5 | 81* | 4 | 0.9 | 0.2
Cc1cc(C(=O)CSc2n[nH]c(N)n2)c(C)n1-c1cccc(F)c1 | 52* | 6 | 90* | -7 | 0.5 | 0.1
Cc1ccc2c(c1)N(CC(=O)NC1CCCc3ccccc31)C(=O)CO2 (configuration not stated) | 2 | -46 | 47 | 45 | 1 | 0.5
O=C(CCn1cccc1)Nc1cc(F)ccc1F | 12 | 7 | 35 | -8 | 0.9 | 0.6
Cn1cccc1Cc1nnc(SCC(=O)NCC2CCCO2)n1-c1ccc(F)cc1 (configuration not stated) | 10 | · | 2 | · | 0.9 | 1
C=CCN1C(=O)C(CC(=O)Nc2ccccc2)SC1=Nc1c(C)n(C)n(-c2ccccc2)c1=O (configuration not stated) | 41 | 12 | 26 | -8 | 0.6 | 0.7
O=C(O)CS(=O)(=O)CC(=O)O | 14 | 4 | -3 | -6 | 0.9 | 1
COc1ccc(N2CCN(C(=O)CCCn3c(=O)[nH]c4cc(Cl)ccc4c3=O)CC2)cc1 | 53* | 2 | 29 | -5 | 0.5 | 0.7
Cc1cccc(C(=O)NC(=S)Nc2ccc(S(=O)(=O)N3CCCCC3)cc2)c1 | 44 | 2 | 22 | 1 | 0.6 | 0.8
N#Cc1cc2c(nc1SCc1ccc(Cl)cc1)CCCC2 | · | -22 | · | 25 | · | ·
CCC(Sc1nc(N)cc(=O)[nH]1)C(=O)NC(C(=O)OC)c1ccccc1 (configuration not stated) | -3 | 2 | 0 | 1 | 1 | 1
COC(=O)N(C)c1ccccc1C(=O)N1CCOCC1 | · | -8 | · | 9 | · | ·
COC(=O)Cn1ncc2c(C)n(Cc3ccccc3)c(C)c2c1=O | 40 | -4 | 84* | 3 | 0.6 | 0.2
COc1ccc(C(=O)c2ccc(Br)cc2)cc1 | · | 20 | · | -22 | · | ·
SMILES | CYP2C9 inh | sEH act | CYP2C19 inh | sEH inhibitor | CYP2C9 act | CYP2C19 activ
CC(CNS(=O)(=O)c1cc(Cl)ccc1Cl)CN(C)C (configuration not stated) | -3 | -6 | 30 | 5 | 1 | 0.7
CNS(=O)(=O)c1ccc(OC)c(-c2nnc3c4ccccc4c(C)nn23)c1 | -5 | 2 | -3 | -5 | 1.1 | 1
CC(C)NC(=O)c1ccc(-c2cccc(C(F)(F)F)c2)o1 | -35 | 0 | 7 | 3 | 1.4 | 0.9
Cc1cccc(CCNC(=O)C2CCN(S(=O)(=O)c3c(C)nn(C)c3C)CC2)c1 | -43 | -47 | 6 | 47 | 1.4 | 0.9
CCOC(=O)c1c(C)oc2c1cc(O)c1ccccc12 | 73* | 10 | 33 | -9 | 0.3 | 0.7
COCCOC(=O)C(C#N)c1nc2ccccc2nc1N1CCN(Cc2ccccc2)CC1 (configuration not stated) | 91* | · | 80* | · | 0.1 | 0.2
COC(=O)c1cccc(NC(=S)NCCC2=CCCCC2)c1 | 50 | -19 | 40 | 20 | 0.5 | 0.6
O=C(CSc1ncn(-c2ccccc2)n1)Nc1ccc2c(c1)OCCO2 | 46 | · | 43 | · | 0.5 | 0.6
COC(=O)C(Cc1cnc(Cl)s1)(C(=O)OC)c1ccccc1[N+](=O)[O-] | 65* | 6 | 94* | -8 | 0.3 | 0.1
CC1(C)CC(=O)CC(=Nc2ccc3[nH]c(=O)[nH]c3c2)C1 | 3 | · | 1 | · | 1 | 1
Cc1ccc(Cn2cc(SCC(=O)Nc3nccs3)c3ccccc32)cc1 | 91* | 9 | -10 | -11 | 0.1 | 1.1
COC(=O)[C@H](CCSC)NC(=O)Nc1cc(C)ccc1C | 0 | 4 | 3 | 0 | 1 | 1
O=C(Nc1ccn(Cc2ccccc2F)n1)c1ccc(COc2cccc(Br)c2)cc1 | 88* | -19 | 19 | 21 | 0.1 | 0.8
FC(F)(F)c1nc(-c2ccncc2)ncc1-c1nnnn1-c1ccccc1 | 74* | -2 | 101* | 3 | 0.3 | 0
COc1ccc(Nc2oc(COc3ccccc3F)nc2C#N)cc1 | 60* | 7 | 54* | -9 | 0.4 | 0.5
O=C(NCc1cccnc1)c1ccc(COc2cccc3ccccc23)o1 | 2 | -2 | 53* | 5 | 1 | 0.5

Assay outcomes (PubChem)
